ADAM17 inh – inhibits human ADAM17; recombinant ADAM17, EDANS/DABCYL FRET peptide cleavage; inhibition, % at 6.95 µM; 370,000 tested, 0.83% active; AID 720648;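 active = inhibition above the mean of compounds lying between control limits plus 3 SD, set per campaign, cut at about 8.5% in these data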;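 note: 0% = DMSO-only wells as the low control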
proKLK7 act – activators of human kallikrein-7 zymogen; P49862; purified proKLK7, EDANS-DABCYL substrate fluorescence; 100% is mature enzyme control, 0% vehicle; activation, % at 7 µM; 370,000 tested, 0.9% active; AID 652039;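 active = activation above the mean of all tested compounds plus 3 SD, computed per campaign excluding outliers beyond control limits, cut at about 13% in these data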
FAS-TE inh – FAS thioesterase (human) inhibition. AID 602261. 360,000 tested, 0.67% active. recombinant FAS-TE, OMFH fluorogenic substrate, fluorescence endpoint. P49327. inhibition, % at 15 µM;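 active = compounds whose normalised, plate-corrected inhibition of enzyme fluorescence in the single-dose primary screen is 50% or more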;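 note: 0% = DMSO with enzyme and 100% = substrate without enzyme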
ADAM10 inh – ADAM10 inhibition, QFRET primary screen; O14672; recombinant ADAM10, EDANS/DABCYL FRET peptide cleavage, 3 h; inhibition, % at 7 µM; 370,000 tested, 0.62% active;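 active = inhibition above a per-campaign cutoff equal to the mean of compounds falling between control-based bounds plus 3 SD, cut at about 20% in these data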;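 note: 0% = DMSO wells while the 100% control is not disclosed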
NR3A LBD binder – modulates the human NR3A ligand-binding domain. NR3A LBD differential scanning fluorimetry, Tm shift; 0% = protein alone, 100% = glycine-bound protein. AID 1259313. 340,000 tested, 2.5% active. Tm shift relative to glycine control, % at 25 µM;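 active = melting temperature shift of at least 10% of the positive control shift, at one fixed dose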
KLK7 act conf – proKLK7 activation, confirmation | AID 686949 | purified proKLK7, EDANS-DABCYL substrate fluorescence; scaled: vehicle 0, mature enzyme 100 | shares compounds with proKLK7 act | 3,200 tested, 68% active | activation, % at 7 µM;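 active = activation, as change over the incubation, above the mean of all tested compounds plus 3 SD, cut at about 13% in these data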
EDANS interfere – fluorescence interference counter-screen for KLK7 activators. shares compounds with proKLK7 act. EDANS-DABCYL substrate fluorescence interference, no enzyme, 4 h; solvent 0%, active enzyme control 100%. activation, % at 7 µM. 3,200 tested, 80% active. AID 686952;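 active = activation above the all-compound mean plus 3 SD, ignoring values outside control-based bounds, cut at about 4.8% in these data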;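 note: value is the 4 h activation minus the activation read at time zero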
EDANS interf – EDANS fluorescence interference in dose response, no enzyme; shares compounds with proKLK7 act; EDANS-DABCYL peptide fluorescence interference; EC50, µM; 250 tested, 20% active; AID 720493;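 active = compounds that raise the fluorescence signal in this interference counterscreen, with EC50 at or below 10 µM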;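 note: intact quenched peptide substrate alone read at 355 nm excitation and 520 nm emission; signal is fluorescence gain from T0 to T4 after four hours at room temperature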
An asterisk follows results filed as active; i = inactive; x = no result shown. In the library only some 4.6% were active in any assay of this set; here they are far more common.

SMILES	ADAM17 inh	proKLK7 act	FAS-TE inh	ADAM10 inh	NR3A LBD binder	KLK7 act conf	EDANS interfere	others
Cc1nc(C(=O)Nc2ccc(Cl)cc2)sc1C1(C)CC(c2cccc([N+](=O)[O-])c2)=NO1 (stereo unspecified)	1	-1	30	2	-5	x	x
Cc1cccn2c(=O)c3cc(C(=O)NCC4CCCO4)c(=N)n(CC4CCCO4)c3nc12 (stereo unspecified)	i	145*	-5	i	0	33*	42*
COc1ccc(N2C3=C(C(=O)CC(C)(C)C3)C(c3cnn(C)c3)C3=C2CC(C)(C)CC3=O)cc1	i	21*	0	i	-2	-15	-10
Cc1c(C)c2c(OCC(=O)N3CCC[C@H]3C(=O)O)cc3c(c2oc1=O)CCC(C)(C)O3	i	71*	-3	i	1	71*	70*
CC(=O)Nc1oc(-c2cccc3ccccc23)nc1C#N	-420	78*	-4	i	-14	72*	72*
COc1ccc(C2C=C(c3ccc(C)c(C)c3)Nc3ncnn32)c(OC)c1OC (stereo unspecified)	-73	18*	3	-315	-2	24*	30*
Nn1c(SCC(=O)Nc2ccc3c(c2)OCO3)nnc1-c1ccccc1	-2	0	-8	-3	2	x	x
COc1ccc(/C=C/C(=O)OCC(=O)NCCCc2ccccc2)cc1OC	-45	1	7	-164	-2	x	x
Cc1cc(O)c2c(-c3ccccc3)cc(=O)oc2c1	-4	0	-4	2	0	x	x
CCCCCCCCN1C(=O)[C@@H](CC(=O)NCCCCc2ccccc2)C[C@@]2(C(=O)OC)C1=C[C@H](C1CCCC1)O[C@@H]2C	-5	0	x	-9	x	x	x
CC(=O)Nc1nc2ncccn2c1-c1ccc(F)c(F)c1	-367	21*	x	i	x	27*	26*
CC(=O)Nc1ccc(NC(=O)CN(c2ccc(C34CC5CC(CC(C5)C3)C4)cc2)S(C)(=O)=O)cc1	-5	0	6	-3	-1	x	x
CCC1NC(=O)c2cc3ccccc3cc2-n2c1nc1cc(C)cc(C)c1c2=O (stereo unspecified)	-5	0	-2	-8	x	x	x
Brc1ccc(CSc2nnc(SCc3ccccc3)s2)cc1	-1	1	x	-7	x	x	x
COc1cccc(C2C=C(c3ccc(Br)s3)Nc3ncnn32)c1OC (stereo unspecified)	x	x	-8	x	-1	x	x
OC[C@@H]1[C@@H](c2ccccc2)C(c2ccc(F)cc2)=NN1c1ccccc1	x	x	21	x	-9	x	x
CNc1nc(N)c([N+](=O)[O-])c(Nc2ccccc2)n1	0	x	x	1	x	x	x
COCC#Cc1ccc(CC[C@H]2O[C@H]3CC[C@H](CO)O[C@H]3C[C@H]2n2cc(C(C)(C)O)nn2)cc1	1	1	x	-4	x	x	x
O=C(CC(SCCO)c1ccc2c(c1)OCO2)c1cccs1 (stereo unspecified)	-3	14*	-3	-2	0	26*	27*
O=C(O)c1ccc(-c2nc(-c3ccccc3Cl)cs2)cc1	-11	0	0	-43	2	x	x
N#CCC[C@@H]1CC[C@]2(CCCN(C(=O)C3CCCC3)C2)O1	-2	0	x	1	x	x	x
CC(=O)N1CCN(C(=O)c2cccc(S(=O)(=O)N3CCN(c4ccccc4)CC3)c2)CC1	0	1	-4	0	1	x	x
Cc1ccc(-c2nnc(SCC(=O)Nc3ccc(-c4nc5ccc(C)cc5s4)cc3)n2Cc2ccco2)cc1	-22	104*	x	-76	x	94*	116*
Cc1cc(C)nc(SCc2ccc(C(=O)N/N=C/c3cccc(O)c3O)cc2)n1	5	0	8	19	4	x	x
c1coc(C2Nc3ccccc3-c3nc4ccccc4n32)c1 (stereo unspecified)	i	16*	10	i	-2	39*	40*
SMILES	ADAM17 inh	proKLK7 act	FAS-TE inh	ADAM10 inh	NR3A LBD binder	KLK7 act conf	EDANS interfere	others
Cc1c(O)ccc2c(CN3CCOCC3)cc(=O)oc12	i	41*	-6	i	0	65*	67*
CC(=O)Nc1ccc(S(=O)(=O)NN=Cc2ccc(Cl)c(Cl)c2)cc1	-4	-1	-2	-7	-2	x	x
CCOCCCNC(=S)Nc1ccc2nc(N3CCCC3)cc(C)c2c1	-165	17*	-9	i	-2	8	12*
COc1ccc(C[N+]2=C(N)NC3=C(C)Cn4c(=O)n(-c5ccccc5)c(=O)n4C3C2)c(OC)c1 (stereo unspecified)	-7	0	x	-17	x	x	x
CCCc1c(C(=O)N/N=C/c2ccc(OCc3ccccc3)cc2)nnn1-c1nonc1N	2	0	-4	6	x	x	x
NC(=O)N/N=C/c1cn(-c2ccccc2)nc1-c1ccccc1	0	0	2	5	-13	x	x
CCOC(=O)C1=C(CSc2nc(-c3ccncc3)ccc2C#N)OC(N)=C(C#N)C1c1ccc(OC)cc1 (stereo unspecified)	-17	26*	20	-41	0	67*	66*
Cc1cc(NCCN2CCOCC2)n2c(nc3ccccc32)c1C#N	-214	16*	-3	i	2	-97	-170
CCCCCCn1c(=O)c(Cc2ccccc2)c(O)c2ccccc21	-3	0	-2	-15	-7	x	x
C[C@H](O)[C@@H]1C(=O)N2CCc3c([nH]c4ccccc34)[C@@H]2C[C@@H]1N(C)C(=O)Nc1ccccc1	-448	26*	-5	i	x	6	6.5*
Cc1c(CC(=O)N2CCN(C(=O)C3COc4ccccc4O3)CC2)c(=O)oc2cc(O)ccc12 (stereo unspecified)	i	58*	-3	i	-1	74*	75*
O=C(NNC(=O)c1cc(-c2ccco2)nc2ccccc12)c1ccccc1	-465	141*	0	i	-3	51*	70*
CC1CCCCC1NC(=O)c1cc2c(=O)n3ccccc3nc2n1C (stereo unspecified)	i	41*	5	i	-4	6	4
CCOc1ccccc1-c1cncc(NC)n1	i	25*	-4	i	x	18*	16*
COC(=O)C1=C(C)N(Cc2ccccc2C(F)(F)F)C(=NCC2CC2)NC1CCc1ccccc1 (stereo unspecified)	0	1	x	-9	x	x	x
CCNC(=S)Nc1ccc2c(c1)c(=O)n(C)n2Cc1cccc(C(F)(F)F)c1	i	20*	-4	i	x	-7	-6
CC(C)C(=O)N1CC[C@H]2[C@H](CCCN2Cc2ccccc2)C1	-5	0	x	-5	x	x	x
COc1ccc(C2Nc3ccccc3C(=O)N2NS(=O)(=O)c2ccccc2)c(OC)c1 (stereo unspecified)	-91	18*	3	-218	0	35*	32*
CC(=O)N(C(C)=O)c1ncc2c([nH]c3ccccc32)c1C#N	-88	19*	-5	-283	-3	25*	25*
COC(=O)C1=CNC=C(C(=O)OC)C1c1ccccc1Cl	i	66*	-5	i	-1	65*	75*
CC(=O)Nc1ccc(NC(=O)Oc2ccccc2)cc1	-4	0	-11	1	-45	x	x
O=C(CSc1nccc(=O)[nH]1)NC1CCCCCC1	-2	61*	-7	-3	3	0	0

Source: PubChem
